# Laboratory results published in publication PMC4336329 (PLoS ONE, 2015).
# In all, about 310,000 compounds went through this assay and about 14,000 (4.5%) showed an effect of 50% or more. The effect is printed as a negative number. Many of the other results were omitted from the sample, so strong results are more common in it than they were.
# Target: human ether-à-go-go-related gene (hERG) potassium channel (human, UniProt Q12809)
# Experiment: primary screen, population patch clamp on CHO cells stably expressing hERG; higher = less effect of the substance
# 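Further: peak tail current of the secondary pulse compared with the same well before compound.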
# Chain of human ether-à-go-go-related gene (hERG) potassium channel (Q12809 whole entry, looked up): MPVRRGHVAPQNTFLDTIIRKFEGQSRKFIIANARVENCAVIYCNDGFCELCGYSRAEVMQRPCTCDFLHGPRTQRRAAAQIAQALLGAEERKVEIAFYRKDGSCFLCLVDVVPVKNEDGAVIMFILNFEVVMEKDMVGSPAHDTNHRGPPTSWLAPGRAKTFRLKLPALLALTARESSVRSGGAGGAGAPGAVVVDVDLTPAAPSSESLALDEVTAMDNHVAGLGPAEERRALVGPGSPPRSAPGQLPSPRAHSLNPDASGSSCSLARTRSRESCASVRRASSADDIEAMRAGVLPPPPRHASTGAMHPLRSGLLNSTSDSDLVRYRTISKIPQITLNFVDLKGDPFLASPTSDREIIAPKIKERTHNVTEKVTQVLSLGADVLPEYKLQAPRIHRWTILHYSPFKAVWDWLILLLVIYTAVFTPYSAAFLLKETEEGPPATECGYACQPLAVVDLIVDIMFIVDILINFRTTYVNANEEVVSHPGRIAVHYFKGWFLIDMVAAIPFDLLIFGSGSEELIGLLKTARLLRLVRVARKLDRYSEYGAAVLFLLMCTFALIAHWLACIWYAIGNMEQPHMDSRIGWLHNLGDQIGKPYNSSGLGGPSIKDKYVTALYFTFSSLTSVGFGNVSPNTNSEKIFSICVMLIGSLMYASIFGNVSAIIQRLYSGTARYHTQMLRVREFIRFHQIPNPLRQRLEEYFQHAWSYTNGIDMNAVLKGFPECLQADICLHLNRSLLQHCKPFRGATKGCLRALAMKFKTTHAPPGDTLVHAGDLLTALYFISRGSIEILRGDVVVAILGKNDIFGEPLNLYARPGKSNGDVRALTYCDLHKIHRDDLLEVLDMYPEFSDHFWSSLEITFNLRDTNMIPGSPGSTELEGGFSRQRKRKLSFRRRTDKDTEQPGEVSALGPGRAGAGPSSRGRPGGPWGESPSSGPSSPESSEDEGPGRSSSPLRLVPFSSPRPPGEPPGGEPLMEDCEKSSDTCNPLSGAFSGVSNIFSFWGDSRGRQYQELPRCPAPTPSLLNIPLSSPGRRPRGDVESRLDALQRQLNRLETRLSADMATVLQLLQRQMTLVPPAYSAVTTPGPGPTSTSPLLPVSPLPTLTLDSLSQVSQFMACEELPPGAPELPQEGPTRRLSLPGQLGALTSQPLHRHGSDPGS
row,SMILES,"hERG current change (%, negative = inhibition) at 10uM"
1,CN1CCN(c2ccncc2S(=O)(=O)N2CCCCC2)CC1,14.7%
2,COC(=O)c1ccc(C(=O)OC)c(NC(=O)/C=C/C(=O)O)c1,5.06%
3,COc1ccc2nc(NCc3ccccc3)[nH]c2c1,-25.4%
4,O=C(Cn1cnc2c(nc3n2CCCCC3)c1=O)Nc1cccc(C(F)(F)F)c1,-52.3%
5,CCOC(=O)C1(Cc2ccccc2)CCN(Cc2cnn(C(C)C)c2)CC1,-28.7%
6,NS(=O)(=O)c1ccc(CCNC(=O)CCS(=O)(=O)c2ccc(Br)cc2)cc1,19.2%
7,Cc1cccc(N(CC(=O)NC2CCCC2)C(=O)c2csnn2)c1C,19.5%
8,Cc1cc(N2CCN(c3ccccc3)CC2)nc(-n2nc(C)cc2C)n1,-63.2%
9,CCOc1cc(C(=O)OCC(=O)N(C)c2ccccc2)cc(OCC)c1OCC,-17.6%
10,CC(CCc1ccccc1)NC(=O)CNc1cccc([N+](=O)[O-])c1 (stereo not drawn),-30.1%
11,O=S(=O)(/N=C(/Nc1ccccc1F)c1ccccc1)c1ccccc1,4.57%
12,O=C(Nc1ccc2c(c1)OCCO2)c1ccc(Br)cc1,-3.81%
13,CC(NC(=O)c1cc(S(=O)(=O)N(C)C)ccc1Cl)c1ccc(-n2ccnc2)cc1 (stereo not drawn),-76.8%
14,COc1ccc(C2c3ccc(O)cc3Oc3ncn(CCCO)c(=N)c32)cc1 (stereo not drawn),-22.8%
15,CCOC(=O)N1CCN(C(=O)C2CCN(S(=O)(=O)N3CCCC3)CC2)CC1,6.91%
16,COc1cc2c(cc1OC)-c1cc(Nc3ccccc3)nc(=O)n1CC2,-64.1%
17,CC(C)c1ccc(CNc2c([N+](=O)[O-])c(=O)oc3ccccc23)cc1,14.2%
18,COc1ccc(C(=O)N2CCN(CCNC(=O)C(=O)Nc3ccc(Br)cc3)CC2)cc1,-80%
19,Cc1ccc(NC(=O)C(Cc2ccccc2)NC(=O)c2ccco2)cc1 (stereo not drawn),-3.13%
20,O=C(Nc1ccc(Cl)cc1)c1cc(S(=O)(=O)N2CCOCC2)cs1,-51.2%
21,COc1cccc(NC(=O)c2cc([N+](=O)[O-])ccc2N2CCN(C)CC2)c1,-57.7%
22,COc1cccc(-c2ccc(NC(=O)C3CCCN(Cc4cnc(C)s4)C3)cc2)c1 (stereo not drawn),2.11%
23,CN1CCN(c2ccc(NC(=O)c3ccc(Cl)cc3)cn2)CC1,-53.1%
24,COc1cccc(OCC(O)CN2CCC(Cc3ccccc3)CC2)c1.Cl (stereo not drawn),-70.4%

row,SMILES,"hERG current change (%, negative = inhibition) at 10uM"
1,CCOCCn1c(SCc2ccc(C)cc2)nc2c1c(=O)[nH]c(=O)n2C,14.5%
2,COc1ccc(CN2CCN(c3ccccn3)CC2)c(OC)c1C.O=C(O)C(=O)O,-37.1%
3,OCCCc1nc2n(n1)C(c1ccccc1Cl)C=C(c1cccs1)N2 (stereo not drawn),-5.71%
4,CCOC(=O)C1CCCN(Cc2c(Cl)cccc2Cl)C1 (stereo not drawn),-6.47%
5,CCCc1nnc(SCC(=O)N(CC)CC)n1CC1CCCO1 (stereo not drawn),21.9%
6,Cc1ccc(CN(C)CCc2ccccn2)cc1,-41.1%
7,O=C(C1CCN(c2nnc(-n3cccc3)s2)CC1)N1CCN(c2cccc(C(F)(F)F)c2)CC1,-22.8%
8,Cc1cc(N2CCN(c3ccccc3)CC2)nc(-c2ccccc2O)n1,6.15%
9,CCOc1ccc(C(=O)N2CCCC2)cc1,5.24%
10,Cc1ccccc1S(=O)(=O)Cc1ccc(C(=O)NCCCN2CCC(C)CC2)o1,-36.2%
11,O=C(CNS(=O)(=O)c1ccc(Br)cc1)N1CCN(Cc2ccccc2)CC1,-17.2%
12,Cn1c(=O)c2c(nc(CN3CCN(C(=O)c4ccco4)CC3)n2Cc2ccc(F)cc2)n(C)c1=O,-44.8%
13,CCOc1c(C)cc2[nH]c(CCC(=O)O)nc2c1C.Cl,-0.00982%
14,CCCc1cc(=O)[nH]c(SCC(=O)Nc2nonc2N)n1,-5.4%
15,COc1ccc2oc(C(=O)OCC(=O)N3CC(C)OC(C)C3)c(C)c2c1 (stereo not drawn),-0.998%
16,CC(C)(C)c1csc(CS(=O)(=O)c2ccccn2)n1,-6.8%
17,Cc1ccc(C(O)c2ccc(-n3ccnc3)cc2)cc1 (stereo not drawn),-1.74%
18,Cc1ccc(S(=O)(=O)N2CCN(CC(=O)N(CC(C)C)c3c(N)n(CC(C)C)c(=O)[nH]c3=O)CC2)c(C)c1,12.7%
19,O=C(COC(=O)c1ccccc1SCC(=O)N1CCCC1)NC1CCCCC1,-5.12%
20,CC(C)C[C@@H](COc1ccccc1)N1CCN(CC(C)C)CCC1=O,-48.5%
21,N#CC(C(=O)NC1CC1)c1nc2ccccc2nc1N1CCN(C/C=C/c2ccccc2)CC1 (stereo not drawn),-58.9%
22,O=C(O)/C(=C\c1ccccc1)c1ccccc1,-0.424%
23,COc1cccc(CNC(=O)CCC2CCCN(C(=O)c3cc(C)[nH]n3)C2)c1 (stereo not drawn),31.9%
24,COc1ccc(N2C(=O)CC(N3CCN(c4ccc(Cl)cc4)CC3)C2=O)cc1 (stereo not drawn),-4.94%

row,SMILES,"hERG current change (%, negative = inhibition) at 10uM"
1,Cc1cc(C(=O)OCC(=O)Nc2ccc(F)cc2)c(C)n1C1CC1,5.51%
2,COc1ccc(CN(C)C(=O)c2cccc(Oc3ccccc3)c2)c(OC)c1OC,-20.6%
3,Cc1ccc(C(=O)Nc2c(C)cc(-c3ccc(Cl)cc3)oc2=O)cc1,-6.18%
4,O=C(Cn1c(N2CCN(C/C=C/c3ccccc3)CC2)nc2ccccc21)c1ccccc1,-51.2%
5,CCCNC(=O)C(=O)N/N=C/c1ccc(OCc2ccccc2)cc1,26.9%
6,O=C(Nc1ccccc1Oc1ccccc1)C1CCCC1,6.32%
7,Cc1cc(C(=O)N2CCN(Cc3ccc4c(c3)OCO4)CC2)on1,-4.02%
8,CCC1Oc2ccc(C)cc2N(CC(=O)N2CCN(c3ccc(F)cc3)CC2)C1=O (stereo not drawn),-54.1%
9,O=C(c1cncc(Br)c1)N1CCN(c2ccc([N+](=O)[O-])cc2)CC1,-77%
10,COc1ccc(-c2nc(CN3CCC(C(=O)NC4CC4)CC3)c(C)o2)cc1OC,-12.8%
11,CCOC(=O)c1cnc2ccccc2c1Nc1ccc(C(=O)O)cc1.Cl,17.9%
12,CCOc1ccc(CNS(=O)(=O)c2c(C)nc3scc(C)n3c2=O)cc1OC,8.99%
13,O=C(CSc1ncccn1)Nc1ncc(C(F)(F)F)cc1Cl,47.2%
14,COc1ccc(C(=O)N2CCC(C(=O)Nc3cccc(C)c3)CC2)cc1OC,-38.9%
15,COCCOC1CCN(Cc2cn(Cc3ccccc3)nc2-c2cc3ccccc3o2)CC1,-67%
16,c1ccc(Nc2nc(N3CCOCC3)nc(N3CCOCC3)n2)cc1,-7.35%
17,Cc1cccn2c(=O)c3cc(C(=O)NCC4CCCO4)c(=N)n(CC4CCCO4)c3nc12 (stereo not drawn),-81.9%
18,COc1ccc(C(=O)N/N=C/c2ccc(OC)c(CN3CCCc4ccccc43)c2)cc1,-11.9%
19,O=C(CCC(=O)N(CC(=O)NC1CCCC1)c1ccc(F)cc1)Nc1nccs1,4.37%
20,COc1ccc(C(CNC(=O)c2cccc(S(=O)(=O)NCc3ccccc3)c2)N2CCOCC2)cc1 (stereo not drawn),-40%
21,Cc1cn(C2C=CC(CO)O2)c(=O)[nH]c1=O (stereo not drawn),4.79%
22,CC(C)(C)OC(=O)NCCCC[C@H](NC(=O)c1nc[nH]c1C(=O)NC(c1ccccc1)c1ccccc1)C(=O)OC(C)(C)C,8.48%
23,CC(=C/c1ccc(C(C)C)cc1)/C=N/NC(=O)Cn1nnnc1N,17.3%
24,O=C(c1cccc(S(=O)(=O)N2CCCCC2)c1)N1CCN(S(=O)(=O)c2ccc(F)cc2)CC1,-40.6%

row,SMILES,"hERG current change (%, negative = inhibition) at 10uM"
1,CC1CCCN(CCCOc2ccc(Cl)cc2Br)C1.O=C(O)C(=O)O (stereo not drawn),-70.5%
2,O=c1[nH]nc(Cc2ccc(Cl)cc2)c2ccccc12,8.04%
3,CC(C)(C)N1C(=O)Cc2c1nc(N)c1c(N)nc(N3CCCCC3CO)c(C#N)c21 (stereo not drawn),-24.3%
4,COc1ccc(Cl)cc1NC(=O)c1cc(-c2ccc(C)cc2O)n[nH]1,15.9%
5,COc1cc(=O)[nH]c(SCc2c(F)c(F)c(F)c(F)c2F)n1,0.443%
6,CC1(C)CC(N2CCN(C(c3ccccc3)c3ccccc3)CC2)=CC(=[N+]2CCCCC2)C1.[I-],-72.1%
7,Cn1c(=O)n(CCOc2ccc([N+](=O)[O-])cc2)c2ccccc21,-65.3%
8,CCC1C(=O)NCCN1C(=O)CCc1nnc(CCc2ccc(OC)cc2)o1 (stereo not drawn),21.9%
9,COc1ccc(Nc2nc3ccccc3n2C)cc1,11.3%
10,N#Cc1c(Cl)nc(SCc2ccccc2)nc1-c1ccccc1,8.45%
11,CCOC(=O)N1CCN(C(=O)C2CCCN(Cc3nc(-c4ccc(Cl)cc4)oc3C)C2)CC1 (stereo not drawn),-70.9%
12,O=C(CSc1nnc(CN2CCOCC2)n1-c1ccc(Cl)cc1)Nc1ccc2c(c1)OCO2,-9.87%
13,O=C(NCc1ccco1)Nc1ccc2snnc2c1,2.51%
14,NS(=O)(=O)c1ccc(CCNC(=O)C2Cc3ccccc3CN2C(=O)c2ccco2)cc1 (stereo not drawn),9.39%
15,O=C(NNc1cccc([N+](=O)[O-])c1)/C(=C\c1cccnc1)NC(=O)c1ccccc1,-30.6%
16,CCN(CC(=O)Nc1c(F)cccc1F)C(=O)Cc1ccccc1,-1.53%
17,CCOC(=O)N1CCN(C(=O)c2c[nH]c3ccc(S(=O)(=O)N(C)c4ccccc4C)cc3c2=O)CC1,-1.1%
18,OC1(c2ccccc2F)CCN(Cc2nnnn2Cc2ccc(F)cc2)CC1,8.52%
19,C=CCn1c(SCC(=O)Nc2nccs2)nnc1-c1cc2cccc(OC)c2o1,-4.98%
20,CN(C)/C=C/C(=O)c1ccn(S(=O)(=O)c2ccccc2)c1,23.6%
21,Cc1c(C(=O)NCCc2ccccc2)oc2ccccc12,1.98%
